According to ChEMBL document CHEMBL3988442, “University of Dundee, Small-Polar-MMV Screening Library” (2021):
Potency and affinity values are given separately.

Molecular target: Protein translocase subunit SecA (Escherichia coli (strain K12)) (UniProt P10408)
Assay: Assay to Identify E. coli SecA ATPase Inhibitors
Assay type: functional
Design: scale not given: direction of the effect not stated beside the values
Settings: 30 µM

Protein translocase subunit SecA (Escherichia coli (strain K12)), sequence (P10408 whole entry): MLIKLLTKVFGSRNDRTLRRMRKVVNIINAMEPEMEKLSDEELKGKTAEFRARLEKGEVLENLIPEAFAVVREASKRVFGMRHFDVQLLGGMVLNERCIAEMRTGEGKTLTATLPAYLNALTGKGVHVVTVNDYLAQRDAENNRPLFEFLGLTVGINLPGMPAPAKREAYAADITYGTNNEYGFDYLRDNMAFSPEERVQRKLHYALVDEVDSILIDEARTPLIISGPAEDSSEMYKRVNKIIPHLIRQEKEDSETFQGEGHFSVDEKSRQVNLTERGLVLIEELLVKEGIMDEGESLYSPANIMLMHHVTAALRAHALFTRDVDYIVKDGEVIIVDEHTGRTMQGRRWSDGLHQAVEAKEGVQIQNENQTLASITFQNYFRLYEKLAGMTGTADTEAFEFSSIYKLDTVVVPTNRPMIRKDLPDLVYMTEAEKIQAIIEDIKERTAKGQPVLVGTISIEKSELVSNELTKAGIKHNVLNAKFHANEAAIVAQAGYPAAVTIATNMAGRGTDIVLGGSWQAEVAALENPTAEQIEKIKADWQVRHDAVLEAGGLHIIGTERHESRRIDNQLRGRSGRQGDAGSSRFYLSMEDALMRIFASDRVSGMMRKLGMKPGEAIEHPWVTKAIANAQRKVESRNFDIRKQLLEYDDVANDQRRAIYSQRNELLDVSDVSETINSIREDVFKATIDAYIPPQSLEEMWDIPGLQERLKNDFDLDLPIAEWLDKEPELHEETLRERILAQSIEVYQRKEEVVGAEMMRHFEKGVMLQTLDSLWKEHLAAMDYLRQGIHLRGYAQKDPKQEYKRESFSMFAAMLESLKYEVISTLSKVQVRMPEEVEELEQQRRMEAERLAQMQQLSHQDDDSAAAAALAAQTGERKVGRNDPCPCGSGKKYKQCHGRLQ

SMILES | Percent Effect
CC(C(=O)Nc1ccc(N2CCCC2)nc1)n1ccnc1 (stereo not given) | -1.03%
O=C1N(Cc2ccccc2F)CCCC12CCN(C1CCSCC1)C2 (stereo not given) | -1.79%
Cn1cc(CN2CC3(CCN(C(=O)c4ccoc4)C3)C2)cn1 | -1.29%
CCOC(=O)NC(CNC(=O)CCc1ccccn1)CC(C)C (stereo not given) | -7.25%
Cc1ccc(C2CSCCN2C(=O)C2=CCCC2)o1 (stereo not given) | -5.63%
Cc1nc(Nc2nccs2)cc(C2CCCN2C2CCOCC2)n1 (stereo not given) | -6.58%
COCc1cn([C@@H]2c3ccccc3C3(CCNCC3)[C@H]2O)nn1 | -4.27%
N#Cc1ccc(F)c(CN2CCCC2Cn2cnc3ccccc32)c1 (stereo not given) | -4.77%
O=C(CCCc1ncc(-c2ccccc2)o1)N1CCN(CCO)CC1 | -2.7%
CCn1cnnc1CNC(=O)N(C)Cc1ccc2c(c1)OCCO2 | -0.341%
COCCNC(=O)C(C)n1cc(Br)cn1 (stereo not given) | -3.71%
CCn1nc(CC(C)C)cc1C(=O)N1C[C@H](O)[C@@H](N2CCCCC2)C1 | -3.95%
O=C(CN1CCC(c2ccnn2CCO)CC1)NCc1cccs1 | -3.33%
CCOc1ccc(CC(=O)N2CCN(c3nccn3C)CC2)cc1 | -0.699%
O=C(C1CC1)N1CCCC1C1CCN(Cc2ccccc2)CC1 (stereo not given) | -2.89%
Cc1nc(C)n(CC2CN(c3ccc(C#N)cn3)CCO2)n1 (stereo not given) | -4.11%
COc1cc(N2C[C@@H]3COC[C@]3(COCc3cccc(C)n3)C2)ncn1 | -0.6%
COCCN1CCC2(CC1)CC(COC)N(c1ncccn1)C2 (stereo not given) | -4.36%
O=C(CCOCc1ccccc1)N1CCCC1c1noc(C2CC2)n1 (stereo not given) | -0.0528%
CS(=O)(=O)NCC1CCCN(Cc2ccc(F)c3cccnc23)C1 (stereo not given) | -1.47%

SMILES | Percent Effect
O=C(NC[C@]12COC[C@H]1CN(Cc1nccs1)C2)c1ccccc1 | -4.56%
CCc1cnc(CNc2ccc(C(=O)N3CCCC(C)C3)cc2C)o1 (stereo not given) | -1.36%
Cc1cc(C[C@@H]2COC[C@@H]2NC(=O)CN2CCCC2)on1 | -4.18%
Fc1cccc(Oc2ccc(CNCC3CNc4ccnn4C3)cn2)c1 (stereo not given) | -2.95%
Cn1cccc1C(=O)N1CCN(Cc2ccncc2)c2ncccc2C1 | 1.82%
CC(=O)Nc1nc(C(=O)N2CCCC(n3ccnc3)C2)cs1 (stereo not given) | -2.04%
CN(C)C1CCN(C(=O)NCc2ccc(Cn3cncn3)cc2)CC1 | -4.29%
NC(=O)CN1CCCN(C(=O)c2ccn(-c3cccc(F)c3)n2)CC1 | -1.81%
COCCCC1(CO)CCCN(CCS(C)(=O)=O)C1 (stereo not given) | -1.54%
CC1CCCCN1c1nc2c(c(=O)[nH]1)CCN(Cc1cccnc1)C2 (stereo not given) | -3.13%
Cc1cc(CC(=O)N(CC2CN(C)CCO2)c2nccs2)no1 (stereo not given) | 1.69%
CC(C)NC(=O)N1CCN(S(=O)(=O)C2CC2)CC2(CC(=O)N(C)C2)C1 (stereo not given) | -4.24%
CCCNC(=O)N1CCN(Cc2cc(C)no2)CC1 | -3.25%
O=C(COCc1ccccc1Cl)N1CCCC(n2cccn2)C1 (stereo not given) | -4.85%
O=C(CN1CCCCC1Cn1cccn1)NC1CCN(C2CC2)CC1 (stereo not given) | -0.952%
COCC1CC2(CCN(C(=O)c3cc(C)oc3C)CC2)CN1C(C)C (stereo not given) | -2.57%
CCCN(CC(=O)NC)C(=O)c1ccc(-c2ccsc2)nc1C | -1.19%
COCCN1C[C@H]2CC[C@@]3(N=C(C)N(CC4CC4)C3=O)[C@H]2C1 | -4.99%
CCO[C@@H]1CC[C@H]2[C@H]1OCCN2C(=O)C1CCOCC1 | -5.85%
O=C(c1cccnc1-n1cccn1)N1CCN(CC2CC2)CC1 | -4.46%

Molecular target: T1, Ubiquitin-activating enzyme e1, putative (Leishmania donovani (strain BPK282A1)) (UniProt E9BSI1)
T1 sequence (whole entry): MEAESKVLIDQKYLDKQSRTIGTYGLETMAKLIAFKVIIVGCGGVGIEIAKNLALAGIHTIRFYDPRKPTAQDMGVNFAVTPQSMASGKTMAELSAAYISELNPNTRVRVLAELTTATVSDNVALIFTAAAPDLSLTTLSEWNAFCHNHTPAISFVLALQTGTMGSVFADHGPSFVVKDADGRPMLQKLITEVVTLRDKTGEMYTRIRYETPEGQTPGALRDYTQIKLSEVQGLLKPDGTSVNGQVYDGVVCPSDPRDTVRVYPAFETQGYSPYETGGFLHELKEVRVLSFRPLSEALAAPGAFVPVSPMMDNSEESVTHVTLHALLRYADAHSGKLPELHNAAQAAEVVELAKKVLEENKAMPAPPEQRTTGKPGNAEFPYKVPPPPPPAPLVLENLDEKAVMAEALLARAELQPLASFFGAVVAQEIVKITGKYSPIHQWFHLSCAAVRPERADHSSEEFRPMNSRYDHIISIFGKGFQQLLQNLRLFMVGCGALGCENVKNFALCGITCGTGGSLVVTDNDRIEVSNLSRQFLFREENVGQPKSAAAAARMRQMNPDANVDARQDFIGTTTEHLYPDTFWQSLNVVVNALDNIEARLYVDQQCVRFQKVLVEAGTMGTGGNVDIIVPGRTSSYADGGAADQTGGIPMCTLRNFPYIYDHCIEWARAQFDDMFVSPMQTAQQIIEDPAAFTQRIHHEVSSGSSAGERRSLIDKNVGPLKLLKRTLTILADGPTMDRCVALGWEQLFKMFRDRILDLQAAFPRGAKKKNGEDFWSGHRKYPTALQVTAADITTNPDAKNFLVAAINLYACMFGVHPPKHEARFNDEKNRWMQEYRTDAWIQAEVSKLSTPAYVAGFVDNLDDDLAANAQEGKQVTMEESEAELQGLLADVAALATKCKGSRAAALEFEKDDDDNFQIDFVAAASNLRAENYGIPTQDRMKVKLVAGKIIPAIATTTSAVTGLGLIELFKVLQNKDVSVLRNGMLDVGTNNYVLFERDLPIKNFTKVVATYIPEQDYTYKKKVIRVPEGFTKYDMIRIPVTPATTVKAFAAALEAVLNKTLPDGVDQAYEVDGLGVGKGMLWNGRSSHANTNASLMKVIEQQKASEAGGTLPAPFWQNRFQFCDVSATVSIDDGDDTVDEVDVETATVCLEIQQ
Assay: Leishmania donovani Ubiquitin Activating Enzyme (LdE1)
Assay type: functional
Design: scale not given: direction of the effect not stated beside the values
Settings: 30 µM

SMILES | Percent Effect
CC(C(=O)Nc1ccc(N2CCCC2)nc1)n1ccnc1 (stereo not given) | 5.41%
O=C1N(Cc2ccccc2F)CCCC12CCN(C1CCSCC1)C2 (stereo not given) | -8%
Cn1cc(CN2CC3(CCN(C(=O)c4ccoc4)C3)C2)cn1 | -2.74%
CCOC(=O)NC(CNC(=O)CCc1ccccn1)CC(C)C (stereo not given) | 0%
Cc1ccc(C2CSCCN2C(=O)C2=CCCC2)o1 (stereo not given) | 8.11%
Cc1nc(Nc2nccs2)cc(C2CCCN2C2CCOCC2)n1 (stereo not given) | 12.2%
COCc1cn([C@@H]2c3ccccc3C3(CCNCC3)[C@H]2O)nn1 | 9.72%
N#Cc1ccc(F)c(CN2CCCC2Cn2cnc3ccccc32)c1 (stereo not given) | -5.41%
O=C(CCCc1ncc(-c2ccccc2)o1)N1CCN(CCO)CC1 | 20.2%
CCn1cnnc1CNC(=O)N(C)Cc1ccc2c(c1)OCCO2 | -16.2%
COCCNC(=O)C(C)n1cc(Br)cn1 (stereo not given) | 5.2%
CCn1nc(CC(C)C)cc1C(=O)N1C[C@H](O)[C@@H](N2CCCCC2)C1 | 16%
O=C(CN1CCC(c2ccnn2CCO)CC1)NCc1cccs1 | 15.2%
CCOc1ccc(CC(=O)N2CCN(c3nccn3C)CC2)cc1 | 13%
O=C(C1CC1)N1CCCC1C1CCN(Cc2ccccc2)CC1 (stereo not given) | 2.63%
Cc1nc(C)n(CC2CN(c3ccc(C#N)cn3)CCO2)n1 (stereo not given) | 10.5%
COc1cc(N2C[C@@H]3COC[C@]3(COCc3cccc(C)n3)C2)ncn1 | 2.7%
COCCN1CCC2(CC1)CC(COC)N(c1ncccn1)C2 (stereo not given) | 7.79%
O=C(CCOCc1ccccc1)N1CCCC1c1noc(C2CC2)n1 (stereo not given) | 21.6%
CS(=O)(=O)NCC1CCCN(Cc2ccc(F)c3cccnc23)C1 (stereo not given) | 2.6%

SMILES | Percent Effect
O=C(NC[C@]12COC[C@H]1CN(Cc1nccs1)C2)c1ccccc1 | 17.3%
CCc1cnc(CNc2ccc(C(=O)N3CCCC(C)C3)cc2C)o1 (stereo not given) | -5.2%
Cc1cc(C[C@@H]2COC[C@@H]2NC(=O)CN2CCCC2)on1 | 2.74%
Fc1cccc(Oc2ccc(CNCC3CNc4ccnn4C3)cn2)c1 (stereo not given) | 13%
Cn1cccc1C(=O)N1CCN(Cc2ccncc2)c2ncccc2C1 | 13.3%
CC(=O)Nc1nc(C(=O)N2CCCC(n3ccnc3)C2)cs1 (stereo not given) | -7.89%
CN(C)C1CCN(C(=O)NCc2ccc(Cn3cncn3)cc2)CC1 | -5.41%
NC(=O)CN1CCCN(C(=O)c2ccn(-c3cccc(F)c3)n2)CC1 | 6.94%
COCCCC1(CO)CCCN(CCS(C)(=O)=O)C1 (stereo not given) | 0%
CC1CCCCN1c1nc2c(c(=O)[nH]1)CCN(Cc1cccnc1)C2 (stereo not given) | 12.2%
Cc1cc(CC(=O)N(CC2CN(C)CCO2)c2nccs2)no1 (stereo not given) | 0%
CC(C)NC(=O)N1CCN(S(=O)(=O)C2CC2)CC2(CC(=O)N(C)C2)C1 (stereo not given) | 10.4%
CCCNC(=O)N1CCN(Cc2cc(C)no2)CC1 | 23.7%
O=C(COCc1ccccc1Cl)N1CCCC(n2cccn2)C1 (stereo not given) | 18.2%
O=C(CN1CCCCC1Cn1cccn1)NC1CCN(C2CC2)CC1 (stereo not given) | 0%
COCC1CC2(CCN(C(=O)c3cc(C)oc3C)CC2)CN1C(C)C (stereo not given) | 0%
CCCN(CC(=O)NC)C(=O)c1ccc(-c2ccsc2)nc1C | 6.94%
COCCN1C[C@H]2CC[C@@]3(N=C(C)N(CC4CC4)C3=O)[C@H]2C1 | 5.41%
CCO[C@@H]1CC[C@H]2[C@H]1OCCN2C(=O)C1CCOCC1 | 21.6%
O=C(c1cccnc1-n1cccn1)N1CCN(CC2CC2)CC1 | 5.41%
